The list is not random: actives were taken first. Their share in the collection is about 12%.
JMJD2A Tudor: JMJD2A Tudor domain (human) inhibition; O75164; AlphaScreen JMJD2A-Tudor / H3K4me3 peptide binding; Potency, µM (top dose mostly 114 µM), without a hit: top-dose activity change, negative = inhibition, actives largely listed as inhibitors; 390,000 compounds, 4.4% hits; further: potency means the concentration at half of the fitted maximal effect; on the % scale 0 is the no-effect control and ±100 the full control effect; nearly all actives have a fitted effect of over 50% in size
PI5P4Ka inh: blocks human PI5P4K alpha kinase activity; max response, %; PI5P4Kalpha enzyme, ADP-Glo luminescence, 60 min; stronger effect = lower value; AID 652105; 330,000 compounds, 1.2% hits; P48426; active means max response of -50% or lower; inconclusive means between -30% and -50%; inactive means -30% or higher; further: value at the top dose of about 77 µM; on the % scale 0 is the no-effect control and ±100 the full control effect
Target sequence (P48426 whole entry, looked up): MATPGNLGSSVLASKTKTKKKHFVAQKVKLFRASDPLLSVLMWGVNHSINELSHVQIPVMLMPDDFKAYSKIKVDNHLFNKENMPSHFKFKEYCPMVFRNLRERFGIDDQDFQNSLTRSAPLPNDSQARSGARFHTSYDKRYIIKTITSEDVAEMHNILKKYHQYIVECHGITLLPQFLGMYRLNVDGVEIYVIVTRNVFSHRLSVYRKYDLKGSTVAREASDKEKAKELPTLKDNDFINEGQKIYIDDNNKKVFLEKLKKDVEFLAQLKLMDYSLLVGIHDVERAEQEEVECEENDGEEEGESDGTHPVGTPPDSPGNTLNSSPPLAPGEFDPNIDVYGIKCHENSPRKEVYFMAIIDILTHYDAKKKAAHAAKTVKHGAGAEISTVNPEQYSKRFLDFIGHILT
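Single end-point luminescence (ADP-Glo) quantified ADP from PI5P4Kalpha turnover; ATP 5 microM final, 1 h at RT, 0.1% CHAPS and 0.28 mM EGTA in HEPES pH 7.4.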
G9a block: G9a (human) methyltransferase inhibition. Q96KQ7. G9a H3K9 monomethylation, AlphaScreen, 2 h. Potency, µM (top dose mostly 102 µM), for the others: at the top dose activity, negative = inhibition, usual class: inhibitors. 350,000 compounds, 8.8% hits. AID 504332; further: potency means the concentration at half of the fitted maximal effect; on the % scale 0 is the no-effect control and ±100 the full control effect; nearly all actives have a fitted effect of over 75% in size
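Compounds were preincubated with 20 nM G9a for 15 min, after which biotinylated H3K9 peptide (500 nM) and SAM (20 uM) started a 2 h room-temperature reaction. Monomethylated product was quantified by antibody-based AlphaScreen chemiluminescence.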
PLK1 PBD block: PLK1 (human) polo-box domain binding inhibition. Potency, µM, for inactives: max response, negative = inhibition, hits mostly inhibitors. 360,000 compounds, 2.8% hits. P53350. Plk1 PBD binding of FITC phosphopeptide, fluorescence polarization; further: potency means the concentration at half of the fitted maximal effect; series mostly up to about 57 µM; on the % scale 0 is the no-effect control and ±100 the full control effect; nearly all actives have a fitted effect of over 65% in size
HP1b chromo inh: blocks HP1-beta chromodomain binding to methylated histone tails; 390,000 compounds, 0.56% hits; AID 540317; Potency, µM (highest dose often 114 µM), inactives show top-dose activity change, negative = inhibition, actives largely listed as inhibitors; AlphaScreen HP1-beta / biotin-H3K9me3 peptide binding; further: potency means the concentration at half of the fitted maximal effect; nearly all actives have a fitted effect of over 70% in size
Target sequence (P83916 whole entry, looked up): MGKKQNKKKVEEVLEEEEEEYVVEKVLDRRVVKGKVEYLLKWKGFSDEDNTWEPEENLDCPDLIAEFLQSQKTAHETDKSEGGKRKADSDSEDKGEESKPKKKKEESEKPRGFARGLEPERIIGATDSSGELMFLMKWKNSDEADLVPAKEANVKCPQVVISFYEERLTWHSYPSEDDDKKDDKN
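Compound inhibition of the preformed complex between 50 nM HP1-beta and 50 nM biotinylated H3K9me3 peptide was read by AlphaScreen. Buffer was PBS pH 7.4 with 0.01% Tween-20. Incubations ran 30 min at room temperature, with 10 ug/mL donor/acceptor beads.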
BAZ2B block: blocks human BAZ2B. Potency, µM (series often up to 114 µM), inactives show at the highest dose activity change, negative = inhibition, hits mostly inhibitors. AlphaScreen BAZ2B-H3K14Ac peptide displacement. AID 504333. Q9UIF8. 360,000 compounds, 4.4% hits; further: potency means the concentration at half of the fitted maximal effect; on the % scale 0 is the no-effect control and ±100 the full control effect; nearly all actives have a fitted effect of over 60% in size
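AlphaScreen displacement: compounds (up to 110uM) incubated 30 min at room temperature with a preformed 50 nM BAZ2B/50 nM biotinylated H3K14Ac peptide complex in PBS pH 7.4 with Tween-20. Donor and acceptor beads at 10 ug/mL final added, 20 min light-protected before reading.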
The depositor's hits bear a star; ? = inconclusive; nt = no result given; [ ] = another dose, or the depositor's remark. Unless noted, the call rests on the fitted dose curve; in most records, active means well fitted curve in the direction sought with a large enough effect; inconclusive means small, poorly fitted or top-dose-only effect, or another doubt; inactive means no such curve, though single readings can be large; an effect the other way counts as inactive or inconclusive.

SMILES	JMJD2A Tudor	PI5P4Ka inh	G9a block	PLK1 PBD block	HP1b chromo inh	BAZ2B block
CCN(CC)c1ccc(NC(=O)c2cccnc2)cc1	-25%	6	10µM*	1%	9%	?
CCCCCCn1c(=O)n2n(c1=O)C[C@]1(OC(=O)NCc3ccccc3)CN(S(=O)(=O)c3ccc(C)cc3)C[C@]1(O)C2	nt	6	nt	-3%	nt	nt
O=C1C(=O)N(C2CCN(C(=O)c3ccccc3F)CC2)CCN1Cc1ccc(F)cc1	6%	nt	6%[59 µM]	nt	33%	2%
COc1ccc2c(c1)C1C=CCC1C(c1cc3c(cc1Br)OCO3)N2 (stereo not drawn)	22µM*	nt	40µM*	-7%	-44%	35µM*
O=S(=O)(c1ccc2ccccc2c1)N1CCN(Cc2ccccn2)CC1	3.2µM*	-2	?	-16%	-9%	79µM*
CC(=O)c1ccc(N2CCN(CC3CCCCC3)CC2)cc1	35µM*	-8	50µM*	-18%	?	?
OCCCc1nc2n(n1)C(c1cccs1)C=C(c1ccccc1)N2 (stereo not drawn)	nt	nt	40µM*	nt	nt	-33%
O=C(NC(c1ccc(F)cc1)c1ccc2ccccc2n1)C1CCN(CCOc2ccc(Cl)cc2)CC1 (stereo not drawn)	nt	0	nt	-5%	nt	nt
CC(=O)OC[C@H]1O[C@@H](O/N=C/[C@@H](C)[C@H](OCc2ccccc2)C(C)C)[C@H](OC(C)=O)[C@@H](OC(C)=O)[C@@H]1OC(C)=O	nt	nt	50µM*	nt	nt	-9%
COc1cccc(CN(C)C(=O)c2[nH]c(C)c(C(C)=O)c2C)c1OC	?	-9	?	27µM*	-6%	?
O=C(CCNC(=O)Cn1cnc2ccccc2c1=O)NCC1COc2ccccc2O1 (stereo not drawn)	?	?	6%	3µM*	?	4%[57.1 µM]
O=[N+]([O-])c1cc(S(=O)(=O)N2CCCCCC2)ccc1F	-22%	8	-6%[59 µM]	15µM*	-3%	-22%
O=C(c1cncc(Br)c1)N1CCN(S(=O)(=O)c2ccc(Cl)cc2)CC1	-5%	5	25%	2%	20%	7%
COc1ccc(N2CCN(C(=O)c3cccc(Br)c3)CC2)c([N+](=O)[O-])c1	22µM*	-16	?	27µM*	?	40µM*
COC(=O)c1cc(F)c(S(=O)(=O)N2CCN(S(=O)(=O)c3ccc4c(c3)OCCO4)CC2)cc1F	-7%	nt	nt	nt	nt	nt
Cc1ccc(S(=O)(=O)N/N=C/c2cccn2-c2ccc(Cl)cc2)cc1	56µM*	-8	110%[59 µM]	-3%	?	-2%
COc1cc(OC)c2c(-c3ccccc3)cc(=O)oc2c1C(CC(=O)N1CCOCC1)c1ccc(N(C)C)cc1 (stereo not drawn)	32µM*	-4	-6%[12.7 µM]	-10%	?	35µM*
Oc1ccc(/C=N/Nc2ccccc2)cc1	22µM*	-21	25µM*	-24%	?	-25%
Cc1nc2ccn(Cc3cccnc3)c(=O)c2cc1C(=O)NCc1ccccc1	-14%	nt	-1%[59 µM]	nt	18%	-12%
Cc1ccc[n+](CC(=O)c2ccc(Br)cc2)c1	-12%	4	-4%[59 µM]	-11%	38%	5%
COc1cc(C)c(NC(=S)Nc2cccc(Cl)c2)cc1OC	-23%	-12	89µM*	?	?	-1%
Cc1nn(-c2ccccc2)c(C)c1C=O	-7%	1	41%[59 µM]	-5%	9%	1%
CCOc1ccc(NCc2cccn2-c2nnc(N3CCC(C(=O)NCCCN4CCCCC4C)CC3)s2)cc1 (stereo not drawn)	40µM*	2	50µM*	3%	-15%[57 µM]	?
O=C(CCN1C(=O)/C(=C/c2ccccc2F)SC1=S)NCCCn1ccnc1	?	4	nt	-19%	-7%	40µM*
COc1cc(O)c(NC(C)=O)c2nonc12	-35%	nt	22µM*	-16%	21%	7%
SMILES	JMJD2A Tudor	PI5P4Ka inh	G9a block	PLK1 PBD block	HP1b chromo inh	BAZ2B block
COc1ccc(NCc2ccccc2[N+](=O)[O-])cc1OC	50µM*	-1	11µM*	-11%	?	50µM*
CCCCn1c(C)cc(C)c(S(=O)(=O)c2ccccc2C)c1=O	52%	-1	61%[59 µM]	1%	126%	40%
COc1ccc(-c2[nH]c(-c3ccc(O)cc3)nc2-c2ccccc2)cc1	63µM*	nt	?	nt	-22%	10µM*
CCOc1ccc(CSCCNC(=S)Nc2ccc(OC)cc2)cc1	-29%	-1	-27%	-12%	23%	-14%
Cc1cc2oc(C(=O)Nc3nc(-c4ccccc4)ns3)c(C)c2cc1Cl	-5%	nt	-22%[59 µM]	nt	35%	0%
O=C(CSc1nc(O)c(-c2ccccc2)c(=O)[nH]1)N1CCOCC1	-4%	?	-2%	-2%	41%	?
CCCCOc1ccc(C(=O)NC(=S)Nc2ccc(CN3CCOCC3)cc2)cc1	-14%	2	-5%	-3%	15%	5%
COc1ccccc1-n1cc2c([N+](=O)[O-])cc([N+](=O)[O-])cc2n1	-27%	5	10µM*	-6%	25%	?
CCOC(=O)c1cc(-c2ccccc2)sc1N	?	-22	8.9µM*	12µM*	?	?
CCCN(C)C[C@@H]1OCc2cnnn2CCCC(=O)N([C@H](C)CO)C[C@H]1C	nt	-4	nt	-8%	nt	nt
CN(C)CCNc1ncnc2c1ncn2[C@H]1CN(CCc2ccccc2)C[C@@H](CO)O1	nt	-2	nt	2%	nt	nt
O=C(N/N=C/c1cc(Cl)cc([N+](=O)[O-])c1O)NC12CC3CC(CC(C3)C1)C2	50µM*	-69*	10µM*	?	?	8.9µM*
COCCOC(=O)C(C#N)c1nc2ccccc2nc1N1CCCC1 (stereo not drawn)	-24%[57.1 µM]	-3	?	-28%	-5%	-32%
C[N+](=O)C1C(=O)Nc2ccccc21 (stereo not drawn)	nt	11	nt	nt	nt	nt
Cc1cn(C2CC3OCC(NC(=O)C4CCCN4C(=O)OC(C)(C)C)C3O2)c(=O)[nH]c1=O (stereo not drawn)	-13%	nt	nt	nt	46%	nt
Cc1nc(NS(=O)(=O)c2ccc(Br)cc2)c2c3c(sc2n1)CCC3	-16%	7	-20%[12.7 µM]	-12%	32%	?
COc1ccc2c(c1)c1c(c(=O)n(CCc3ccccc3)c(=O)n1Cc1cccc(Cl)c1)n2C	31%	nt	-3%[59 µM]	nt	58%	5%
Cc1cccc(S(=O)(=O)NC(=O)C2(C)CCN2C(=O)Cc2cccs2)c1 (stereo not drawn)	nt	2	nt	-13%	nt	nt

Bioassay records deposited in PubChem by National Center for Advancing Translational Sciences (NCATS).
